# Several values for one entry are separate records, joined by “and”; a condition that tells them apart may be missing. Identical values can stand only once. Inconclusive results are not listed. Values without a mark were called inactive. Activity calls are given as the source filed them. Calls come from the whole dose curve; as a rule, active = well fitted cell-killing curve with a large enough effect; inconclusive = small, poorly fitted or top-dose-only effect, or effect the other way; inactive = no such curve, though single readings can be large or run the other way.
# Experiment: qHTS of pediatric cancer cell lines to identify multiple opportunities for drug repurposing: Confirmatory screen for LAN-5 cells (AID 1347113); note: nearly all actives have a fitted effect of over 65% in size
# Conditions: LAN-5 neuroblastoma cell viability; series mostly up to 45.9 µM; activity change, negative = cytotoxicity: at the top concentration
# Source text: Drug repurposing or repositioning has been offered as a strategy for drug development in oncology programs. This approach has special potential for childhood cancers and other rare or orphan diseases, where the expected return on new drug development has been a disincentive to pharmaceuticals.
# In this project we exploit the poly-pharmacology of drugs to discover new indications via phenotypic screening of a panel of 19 well-characterized cell lines derived from solid tumors seen in children and adolescents. The goal is to identify approved drugs with previously unrecognized anticancer properties that has the potential to reveal new mechanisms and biological processes involved in carcinogenesis or drug resistance. We employed a titration-based paradigm (quantitative high-throughput screening or qHTS), where all compounds were tested at multiple concentrations for their effect on cell viability. Concentration-response curves (CRCs) were derived directly from the primary screen, and both potency and efficacy values were used to identify compounds with robust bioactivity profiles. We screened the NIH Chemical Genomics Center (NCGC) Pharmaceutical Collection (NPC) and Mechanism Interrogation Plate (MIPE) small molecule collections of approved and investigational compounds against these cell lines; and measured metabolically active cells after 48 hours of compound treatment as a proxy for cell viability.
# Assay Submitter: Nathalia J. Martinez, National Center for Advancing Translational Sciences, National Institutes of Health, Rockville, MD, USA; email: natalia.martinez@nih.gov
# [1] Shen, M et al. Quantitative high-throughput phenotypic screening of pediatric cancer cell lines identifies multiple opportunities for drug repurposing. Oncotarget 2017 Dec 19;9(4):4758-4772. PMID 29435139.
# The cells were obtained from University of North Carolina (UNC), Pediatric Preclinical Testing Program (PPT), and Coriell Institute (CI).
# qHTS cell viability assay:
# Cells were assayed in growth media at a density of 500-1,000 cells/well. Five microliters of cells were dispensed into 1,536-well, white, solid-bottom, TC-treated plates (Greiner Bio One) using a multidrop dispenser and incubated at 37 degrees C, 5% CO2, under a humidified atmosphere for 5 hours. Twenty-three nanoliters of compounds and controls (neutral control DMSO or positive control bortezomib at final concentration of 2.3 µM) were subsequently transferred by Kalypsys pintool. For primary screens, the MIPE collection was tested at 11-point dilutions (final concentrations range from 0.78 nM to 46 µM) and the NPC collection at 8-point dilutions (final concentrations range from 0.59 nM to 46 µM). Compounds tested in follow-up screens were assayed at 11-point dilutions. Cells were incubated for 48 hours, followed by addition of 3 µL of CellTiter-Glo (Promega). After a 15 min incubation at room temperature, samples were analyzed for luminescence intensity using a ViewLux High-throughput CCD imager equipped with clear filters.
# % is set by controls: 0 for no effect and ±100 for the full control effect; potency is the fitted concentration of half-maximal effect.
SMILES,Potency,"activity change, negative = cytotoxicity [%]"
CCCCCCCCCCCC[N+](C)(C)CCOc1ccccc1,14700 nM (active),
CC[n+]1c(-c2ccccc2)c2cc(N)ccc2c2ccc(N)cc21,928 nM (active),
COc1ccc2c(C(=O)c3ccc(Cl)cc3)c(C)n(CC(=O)O)c2c1,,16.7
CCc1ccc(C2CCNCC2)cc1,,14.3
CCCCCCCCC(=O)NCc1ccc(O)c(OC)c1,,-32.2
O=C(O)Cc1ccccc1,,-27.9
C[C@@H]1C[C@@H]([C@H](O)CC2CC(=O)NC(=O)C2)C(=O)[C@@H](C)C1,928 nM (active) and 2.61 µM (active),
CN(C)C(=S)SSC(=S)N(C)C,185 nM (active),
C[C@@H]1O[C@@H](O[C@@H]2C=C3CC[C@@H]4[C@H](CC[C@]5(C)[C@@H](c6ccc(=O)oc6)CC[C@]45O)[C@@]3(C)CC2)[C@H](O)[C@H](O)[C@H]1O,58.5 nM (active),
Cc1ccc([N+](=O)[O-])[c]2c1[O][Hg]2,2930 nM (active),
CN1[C@@H]2CC[C@H]1CC(OC(=O)c1cc(Cl)cc(Cl)c1)C2 (stereo partly drawn),,-21.9
ClC1=C(Cl)C2(Cl)C(CBr)CC1(Cl)C2(Cl)Cl (stereo not drawn),,9.65
CC1Sc2c(C(=O)O)c(=O)c3cc(F)c(N4CCNCC4)cc3n21 (stereo not drawn),,7.12

# Source: PubChem BioAssay (NCATS)
